High-throughput results (PubChem BioAssay)
This is a sample that favours compounds with a hit; in the whole collection about 11% have one here.
AmpC inh no detg: blocks E. coli AmpC beta-lactamase in detergent-free assay | actives 0.52% (n = 330,000) | AmpC nitrocefin hydrolysis, absorbance 480 nm, 0.0001% Triton | Potency, µM (highest dose often 57.1 µM), for inactives: at the top dose activity change, negative = inhibition, usual class: inhibitors | AID 485341;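 note: plate controls were no compound for no effect and no enzyme for full effect; nearly all actives have a fitted effect of over 20% in size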
Target sequence (P00811 whole entry, looked up): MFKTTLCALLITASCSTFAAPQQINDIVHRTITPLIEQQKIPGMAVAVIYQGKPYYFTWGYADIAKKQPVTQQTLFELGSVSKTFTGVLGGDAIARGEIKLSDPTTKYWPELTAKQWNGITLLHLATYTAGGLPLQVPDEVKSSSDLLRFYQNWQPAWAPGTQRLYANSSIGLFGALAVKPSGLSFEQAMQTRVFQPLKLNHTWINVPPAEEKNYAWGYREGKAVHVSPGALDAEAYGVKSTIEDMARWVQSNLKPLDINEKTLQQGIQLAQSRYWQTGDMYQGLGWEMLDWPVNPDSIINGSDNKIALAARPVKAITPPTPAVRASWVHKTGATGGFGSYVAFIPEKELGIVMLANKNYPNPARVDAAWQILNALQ
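20 mM phosphate pH 7.0 + 0.01% (detergent screen) or 0.0001% Triton X-100; 5.3 nM AmpC reagent; cpd preinc 15 min RT; nitrocefin (800 uM stock) to start; A480 q20 s × 4 min; Activity was normalised to no-enzyme and no-compound control wells.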
HCV inh: blocks hepatitis C virus | AID 651820 | actives 3.4% (n = 340,000) | Potency, µM (titrated, usually from 41.8 µM), without a hit: top-dose activity change, negative = inhibition, most hits filed as inhibitors | Huh7.5.1 HCVcc-Cre infection, luciferase reporter, 44 h
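Compounds are dispensed onto cells plated 4 h earlier at 1,000 per well, with HCVcc-Cre virus (about 0.5 moi) added next. Following 44 h of culture, luminescent signal is measured for 15 sec after 15 min with substrate at room temperature.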
AMA1 RON2 block: disrupts binding of P. falciparum AMA1 to RON2; AlphaScreen AMA1-biotinylated RON2 peptide binding; Potency, µM (titrated, usually from 58.2 µM), for the others: at the top dose activity change, negative = inhibition, actives largely listed as inhibitors; actives 0.2% (n = 360,000); AID 720542;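 note: 0% = vehicle wells and -100% = peptide control; nearly all actives have a fitted effect of over 45% in size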
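AMA1 (3D7) with his tag at 25 nM final met compounds first, then biotinylated RON2 peptide at 25 nM; detection used donor plus acceptor beads, 10 µg/mL apiece, read by AlphaScreen after 30 min at room temperature.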
Pf growth 48h: P. falciparum growth inhibition at 48 hours (one generation); actives 5.9% (n = 310,000); Potency, µM (doses to about 28.7 µM), inactives show top-dose activity change, negative = inhibition, hits mostly inhibitors; P. falciparum luciferase growth in erythrocytes, 48 h
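Parasite viability was followed by luminescence of a genomically integrated firefly luciferase. Cultures held 0.1% parasitemia at 2% hematocrit (final), incubated under 5% CO2 at 37 C.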
Pf growth 96h: inhibits malaria parasite growth, 96 h; actives 6.9% (n = 320,000); P. falciparum luciferase reporter growth, 96 h; Potency, µM (highest dose often 28.7 µM), for the others: top-dose activity change, negative = inhibition, hits mostly inhibitors
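Delayed-death screen, second-generation endpoint: infected erythrocytes, 2% hematocrit, 0.05% parasitemia final; 96 hours at 37 C, 5% CO2; luciferase detection reagent; luminescence decrease equals reduced growth.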
AmpC detergent: AmpC beta-lactamase inhibition with detergent present | P00811 | AmpC hydrolysis of nitrocefin, absorbance 480 nm, 0.01% Triton | Potency, µM (top dose mostly 114 µM), for inactives: at the top dose activity change, negative = inhibition, actives largely listed as inhibitors | actives 0.041% (n = 370,000);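 note: 0% = no-compound wells and -100% = no-enzyme wells; nearly all actives have a fitted effect of over 25% in size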
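20 mM phosphate pH 7.0 + 0.01% (detergent screen) or 0.0001% Triton X-100; 5.3 nM AmpC reagent; cpd preinc 15 min RT; nitrocefin (800 uM stock) to start; A480 q20 s × 4 min; Activity was normalised to no-enzyme and no-compound control wells.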
* marks the source's active call; other numbers are inactive results; u = inconclusive; x = no result given; [ ] = another dose, or the depositor's remark. Calls come from the whole dose curve; as a rule, active = well fitted curve in the direction sought with a large enough effect; inconclusive = small, poorly fitted or top-dose-only effect, or another doubt; inactive = no such curve, though single readings can be large; an effect the other way counts as inactive or inconclusive. Unless noted, % is set by controls: 0 for no effect and ±100 for the full control effect; potency is the fitted concentration of half-maximal effect.

SMILES	AmpC inh no detg	HCV inh	AMA1 RON2 block	Pf growth 48h	Pf growth 96h	AmpC detergent
Cc1csc2nc(-c3cccc(NC(=O)c4c(F)cccc4F)c3)cn12	x	x	x	x	x	8%
NC(=O)c1cn(-c2ccccc2)nc1-c1cc2ccccc2oc1=O	-16%	16%	-14%	x	-19%	-11%
COc1ccc2c(C)c(CCC(=O)NCCc3ccc(Cl)cc3)c(=O)oc2c1	x	x	x	x	x	4%
CC(C)(C)[C@H]1C=C(C(=O)NCc2nc3ccccc3[nH]2)O[C@@H](OCCCCO)C1	100%	-5%[8.37 µM]	0%	u	10µM*	-4%
Cc1ccc(NNC(=O)c2ccno2)cc1Cl	-23%	11µM*	u	-15%	u	6%
CC(=O)N(/N=C/c1ccc([N+](=O)[O-])o1)c1nc2ccccc2c(=O)n1-c1ccccc1	-6%	-24%	-2%	-7%	-7%	1%
Cc1ccc(C(=O)Nc2cccc(C(F)(F)F)c2)cc1NC(=O)c1c[nH]c2cc(C(F)(F)F)ccc2c1=O	-14%	31%	-4%	x	x	x
Cc1ccc(CNCc2cc(Cl)ccc2O)cc1	-35%	6%	26%	2.9µM*	7.4µM*	-6%
COc1ccc(NC(=O)N(Cc2cc3cc(C)ccc3[nH]c2=O)CC2CCCO2)cc1 (stereo unspecified)	4%	u	-10%	3.3µM*	-13%	-1%
CN(C)C(CNC(=O)c1cccc(S(=O)(=O)N2CCN(c3ccccc3)CC2)c1)c1ccccc1 (stereo unspecified)	x	13µM*	-11%	x	x	x
COc1ccc(-c2cnnc(N/N=C/c3ccc(O)cc3)n2)cc1	-13%	-12%	19%	-4%	13%	-9%
CCOc1ccccc1NC(=O)N1CCc2cc(S(=O)(=O)N3CCC(C)CC3)ccc21	x	x	x	x	x	1%
COc1ccc(-c2cccc(C3CC=CC4C3C(=O)N(Cc3ccccc3)C4c3ccc(C(F)(F)F)cc3)c2)cc1 (stereo unspecified)	-28%	-6%	-2%	6.6µM*	7.4µM*	-7%
Cc1ccc(C(=O)Nc2cccc(C(=O)OCc3cc(=O)n4c5c(sc4n3)CCCC5)c2)cc1	x	x	x	x	x	13%
O=C(NNc1nc2ccccc2s1)c1ccc(F)cc1	-24%	0%	31%	13µM*	u	-10%
COc1ccc(S(=O)(=O)N2CCCCCC2)cc1NC(=O)CCCOc1ccccc1	-49%	13µM*	-6%	9.3µM*	u	-1%
COc1cc(C2CC(=O)Nc3c2c(=O)n(C)c2ncnn32)cc(OC)c1OC (stereo unspecified)	x	x	x	x	x	4%
CCOc1ccc(N2CC(NC(=O)c3cc4ccccc4o3)CC2=O)cc1 (stereo unspecified)	x	x	x	x	x	4%
CC(C)CCNc1nc(-c2ccco2)c2c(c1C#N)CCCC2	-6%	-4%	-3%	x	13µM*	-5%
OC(CNCc1ccco1)COc1ccccc1 (stereo unspecified)	-8%	1%	-6%	5%	-1%	-14%
CCC(=O)N1CCN(c2ccccc2NC(=S)NC(=O)c2cccc([N+](=O)[O-])c2)CC1	66%	u	68%	-6%	-3%	u
C=CCOc1cccc(/C=N/NC(=O)C(OC)c2ccccc2)c1 (stereo unspecified)	-8%	-4%	-7%	-16%	13µM*	u
COc1ccc(NC(=O)c2ccc3[nH]c(C)c(C)c3c2)c(OC)c1	-36%	u	-13%	-16%	-11%	-6%
O=C1COc2ccc(-c3cc(-c4ccc(Cl)cc4)c4c(n3)-c3ccccc3OC4)cc2N1	x	x	x	x	x	0%
C=CCOc1ccc(/C=N/Nc2ccccn2)cc1OC	-22%	14µM*	29%	158%	202%	2%
SMILES	AmpC inh no detg	HCV inh	AMA1 RON2 block	Pf growth 48h	Pf growth 96h	AmpC detergent
COc1ccc(C)cc1NC(=O)CN1CCN(S(=O)(=O)c2ccc(F)cc2)CC1	-31%	-17%	-3%	u	x	-2%
NNC(=O)c1cc2cc3ccccc3nc2s1	-25%	25%	75%	u	13µM*	1%
CCC(CC)COC(=O)C1=C(C)NC(=O)NC1c1ccc2c(c1)OCO2 (stereo unspecified)	-3%	10µM*	1%	29%	0.93µM*	-3%
O=C(c1ccc(F)cc1)N1CCN(CCc2ccncc2)CC1	x	x	x	x	x	26%
Cc1cc(C)cc(N(CC(=O)NCc2ccc(F)cc2)C(=O)c2snc(C(N)=O)c2N)c1	13%	-19%	-9%	u	u	3%
O=[N+]([O-])c1ccc(N/N=C/c2cn(-c3ccccc3)nc2-c2ccccc2)cc1	-15%	5%	-2%	13µM*	4.7µM*	-1%
COc1ccc(C(=O)N/C(=C\c2ccco2)C(=O)NCc2ccco2)cc1	-22%	21%	9%	-6%	-20%	0%
Clc1ccc(CN2CCC(c3nc4ccc(Cl)cc4[nH]3)CC2)cc1	-29%	u	-25%	10µM*	u	-6%
Nc1nonc1-n1nnc(C(=O)N/N=C/c2ccc(Br)cc2)c1-c1ccc2c(c1)OCO2	-43%	-2%	-6%	0.21µM*	0.059µM*	1%
Cc1ccc(C)c(OCCn2c(-c3ccc(Cl)cc3)nc3ccccc3c2=O)c1C	x	x	x	x	x	14%
COc1ccccc1NC(=O)Nc1ccc(NC(=O)c2ccccc2O)cc1	-45%	13µM*	0%	-4%	5%	-13%
CCn1c(SCC(=O)c2ccccc2)nc2sc3c(c2c1=O)CCN(C)C3	98%	u	-11%	u	2.9µM*	-9%
COc1ccccc1C(=O)NCCC(=O)Nc1ccc(S(=O)(=O)N2CCCC(C)C2)cc1 (stereo unspecified)	31%	u	0%	15µM*	u	-14%
O=S(=O)(c1ccc(Cl)cc1)c1nc(-c2cccs2)oc1N1CCCCC1	x	x	x	x	x	-2%
CCCOc1ccc(CNC(=O)c2cc3oc4ccccc4c3n2C)cc1	x	x	x	x	x	21%
COc1cc2c(cc1OC)C(c1cc3cccc(C)c3[nH]c1=O)N(C(=O)c1ccco1)CC2 (stereo unspecified)	94%	x	x	12µM*	-6%	6%
COCCn1c(=N)c(C(=O)NCCc2ccc(OC)cc2)cc2c(=O)n3cccc(C)c3nc21	-18%	13%	-3%	2.1µM*	2.9µM*	-17%
COc1ccc(-c2nnc(SCC(=O)Nc3cccc(C(F)(F)F)c3)nc2-c2ccc(OC)cc2)cc1	x	x	x	x	x	-2%
O=C(Cn1c(=O)n(Cc2ccc(F)cc2)c(=O)c2ccccc21)NCC1CCCO1 (stereo unspecified)	-9%	-6%	0%	-7%	2%	6%
COc1ccccc1C(=O)Nc1ccc2nc3n(c(=O)c2c1)CCCC3	35%	-22%	9%	u	0.52µM*	0%
CN1C(=O)C(=Cc2ccc(N3CCOCC3)o2)C(=O)N(C)C1=O	-45%	8%	-3%	24%	-6%	7%
O=C(N/N=C/c1ccc(F)cc1)c1ccc(OCc2ccccc2)cc1	-33%	-3%	26%	u	3%	2%
CSc1nc(NCc2ccccc2)c2c3c(sc2n1)CN(C)CC3	94%	-29%	-5%	13µM*	u	-2%
